Compounds with a hit are over-represented: about 18% of the library has one in this group of screens.
CtBP-E1A blk: inhibitors of CtBP/E1A interaction. AlphaScreen GST-E1A/His-CtBP binding, 1536-well; active compounds read low. activity change, % (no concentration beside the values). 0.49% of 340,000 active. AID 651724; in the data active = activity change below about -65%; inconclusive = mostly about -30% to -63%
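GST-E1A and His-tagged CtBP (125 nM each as 5X stock) were preincubated with pin-transferred compound for 2 h at 37 °C in the dark, then glutathione donor and nickel acceptor beads were added for 1 h before AlphaScreen reading.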
TDP1 inh: TDP1 (human) enzyme inhibition; recombinant TDP1, AlphaScreen DNA substrate cleavage; 0.28% of 350,000 active; Q9NUW8; Potency, µM (doses to about 130 µM), without a hit: top-dose activity change, negative = inhibition, hits mostly inhibitors; also: potency is read from the fitted curve at half-maximal effect; nearly all actives have a fitted effect of over 40% in size
Target sequence (Q9NUW8 whole entry, looked up): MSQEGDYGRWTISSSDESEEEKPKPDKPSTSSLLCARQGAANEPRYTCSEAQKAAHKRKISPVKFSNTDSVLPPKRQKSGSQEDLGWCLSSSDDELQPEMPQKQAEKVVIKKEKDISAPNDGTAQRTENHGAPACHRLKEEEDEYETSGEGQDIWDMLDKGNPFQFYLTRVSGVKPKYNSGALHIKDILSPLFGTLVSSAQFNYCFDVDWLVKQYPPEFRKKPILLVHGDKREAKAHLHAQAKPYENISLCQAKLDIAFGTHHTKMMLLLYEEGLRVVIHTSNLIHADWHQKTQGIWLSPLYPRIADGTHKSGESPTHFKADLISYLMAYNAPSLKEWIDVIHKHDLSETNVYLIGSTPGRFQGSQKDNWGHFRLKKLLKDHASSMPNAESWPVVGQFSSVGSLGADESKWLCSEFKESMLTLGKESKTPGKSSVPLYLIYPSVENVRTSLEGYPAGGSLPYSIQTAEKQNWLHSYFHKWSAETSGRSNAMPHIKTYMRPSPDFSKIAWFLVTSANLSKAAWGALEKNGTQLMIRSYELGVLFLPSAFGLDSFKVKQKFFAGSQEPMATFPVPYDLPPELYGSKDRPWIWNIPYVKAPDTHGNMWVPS
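Tdp1 1 nM final; 15 min RT w/ cpd; substrate 15 nM, 5 min; beads 10 ug/ml, 10 min; AlphaScreen read. Neg ctrl: no enzyme.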
Six1-Eya2 blk: blocks human Six1 binding to Eya2; Q15475+O00167; AlphaScreen GST-Six1/His-Eya2 binding, biochemical; active compounds read low; activity change, % (concentration not given with the values); 0.56% of 360,000 active; in the data active = activity change below about -65%; inconclusive = mostly about -30% to -63%
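Homogeneous AlphaScreen proximity assay pairing GST-Six1 with His-tagged Eya2 (added as 5X mix: 250 nM and 500 nM) in 50 mM Tris pH 8.0, 300 mM NaCl, 1 mM TCEP. Glutathione donor and nickel acceptor beads; 1 h, 37 °C, dark.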
DT40 TDP1 CPT: growth inhibition of DT40 Tdp1-/-;hTDP1 cells with camptothecin (screen for TDP1 inhibitors) | Potency, µM (series often up to 46.2 µM), inactives show top-dose activity change, negative = growth inhibition, most hits filed as inhibitors | chicken DT40 Tdp1-/-;hTDP1 cells + 20 nM CPT, ATP luminescence, 48 h | 12% of 420,000 active; also: potency is read from the fitted curve at half-maximal effect; nearly all actives have a fitted effect of over 55% in size
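Cell growth measured by CellTiter-Glo luminescence after a minimum 48 h, 37 C compound exposure with 20 nM CPT in Tdp1-knockout DT40 cells stably expressing hTDP1, seeded 400/well; qHTS titration format.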
TDP1 cell noCPT: qHTS for Inhibitors of human tyrosyl-DNA phosphodiesterase 1 (TDP1): qHTS in cells in absence of CPT; AID 686978, 2013; Potency, µM (series often up to 46.2 µM), for inactives: top-dose activity change, negative = growth inhibition, hits mostly inhibitors; DT40 Tdp1-/- hTDP1 cells, no CPT, ATP luminescence, 48 h; 15% of 420,000 active; also: potency is read from the fitted curve at half-maximal effect; nearly all actives have a fitted effect of over 55% in size
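Growth of hTDP1-complemented DT40 Tdp1-knockout cells is measured by ATP luminescence after at least 48 hr compound exposure at 37 °C, with DMSO substituting for the 20 nM CPT used in the parallel screen.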
IL-1B inflam inh: blocks inflammasome-driven IL-1 beta release; THP-1 LPS/ATP IL-1B secretion, AlphaLISA, 16 h; active compounds read low; activity change, % at 57.5 µM; 4.7% of 360,000 active; in the data active = activity change below about -50%; inconclusive = mostly about -30% to -49%
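THP-1 cells pretreated 1 hr with compounds (up to 57.5 uM final), then stimulated with LPS (250 ng/mL final) plus ATP (1.25 mM final); secreted IL-1B measured by AlphaLISA after 16 hr, decreased signal indicating inhibition.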
Starred values were filed as active, the others as inactive; ? = inconclusive; / = no result shown; [ ] = remark or other dose. Unless noted, calls follow the shape of the dose curve; as a rule, active = well fitted curve in the direction sought with a large enough effect; inconclusive = small, poorly fitted or top-dose-only effect, or another doubt; inactive = no such curve, though single readings can be large; an effect the other way counts as inactive or inconclusive. % is scaled to controls: 0 for no effect and ±100 for the full control effect.

SMILES	CtBP-E1A blk	TDP1 inh	Six1-Eya2 blk	DT40 TDP1 CPT	TDP1 cell noCPT	IL-1B inflam inh
C[C@@H](c1ccccc1)N1C[C@H](COCc2ccccc2)Oc2cc(N3CC[C@H](O)C3)ccc2S1(=O)=O	-10.3	/	-15.4	?	20.6µM*	16.7
O=C(CSc1nc2ccccc2c(=O)[nH]1)c1ccccc1	-0.1	2.4%	-2.2	20.6µM*	29.1µM*	2.9
Cc1noc(C)c1C(=O)N1CCC2(CCN(Cc3cc(C(F)(F)F)cc(C(F)(F)F)c3)CC2)CC1	/	/	/	?	23.1µM*	/
O=C1NC[C@H](Cc2ccccc2)N(C[C@H]2CCCN2C[C@H](Cc2ccccc2)N2C[C@H](Cc3ccccc3)N(CC3CCCCCC3)C(=O)C2=O)C1=O	-0.9	/	-3.9	?	16.4µM*	-68.6*
CCc1ccc(-n2nnc(-c3nsc(NC(=O)c4ccccc4Cl)n3)c2C)cc1	/	8.2%	/	?	?	/
Cc1ccc(C(=O)Nc2cccc(S(=O)(=O)N3CCCCC3)c2)cc1[N+](=O)[O-]	-22.5	2.9%	-18.5	16.4µM*	?	?
COCC(C)NC(=O)C1CC(=O)N(CCc2ccc(F)cc2)C1 (centres undefined)	2.3	/	-9.0	-0.7%	-19.0%	19.3
CS(=O)(=O)N(CC(=O)NCCSCc1cccc(Cl)c1)c1ccc(F)cc1	-1.5	/	-3.4	-16.8%	-17.0%	-28.7
COc1ccc(/C=N/Nc2ccc([N+](=O)[O-])cc2)cc1Cn1cc([N+](=O)[O-])cn1	-1.8	6.1%	1.9	?	?	4.5
c1ccc(-c2noc(CN3CCN(C(c4ccccc4)c4ccccc4)CC3)n2)cc1	47.3	0.0%	-1.1	-26.1%	?	-87.0*
COc1ccccc1N(CC(=O)Nc1ccc2c(c1)OCCO2)S(=O)(=O)c1ccc(C)cc1	0.0	6.4%	-2.8	?	9.2µM*	-9.6
CCN(CC(=O)Nc1ccc2c(c1)CCC2)Cc1nc2ccccc2c(=O)[nH]1	-9.1	7.9%	-7.6	3.66µM*	8.2µM*	4.2
CCCn1c2ccccc2c2cnn(CC(=O)NCCc3ccc(S(N)(=O)=O)cc3)c(=O)c21	/	8.7%	/	?	?	/
CCOC(=O)C1=C(C)NC(C)=C(C(=O)OCCNC(=O)c2cccnc2)C1c1cccc([N+](=O)[O-])c1 (centres undefined)	-14.2	5.3%	-14.2	23.1µM*	?	-58.7*
Cc1ccc(S(=O)(=O)N2C[C@H]3[C@H]4C(=O)N(c5ccccc5)C(=O)[C@H]4C[C@H](OC(=O)NCc4ccccc4F)[C@@]3(O)C2)cc1	-0.3	/	0.0	1.1%	-28.7%	14.8
Cc1cc(C)nc(N2CCC(C(=O)NC3CCCc4ccccc43)CC2)n1 (centres undefined)	13.9	5.1%	3.8	-9.8%	-7.2%	0.0
O=C(CN1C(=O)C2CC=CCC2C1=O)Nc1nc(-c2ccc(F)c(F)c2)cs1 (centres undefined)	/	0.7%	0.4	?	20.6µM*	-5.7
COc1cc(NS(=O)(=O)c2ccc(N/C=C\C(=O)c3ccc(OC)c(OC)c3)cc2)nc(OC)n1	-6.2	1.1%	?	?	?	13.9
Cc1ccc(S(=O)(=O)CC(C)(O)CS(=O)(=O)c2ccc(C)cc2)cc1	9.0	2.5%	-3.2	-25.4%	-25.6%	2.0
CC1Cn2c(C(=O)NCCc3ccc(Cl)cc3)cc3cccc(c32)S1 (centres undefined)	/	0.0%	/	16.4µM*	?	/
O=C(CSc1nc2ccccc2o1)NC1CCCC1	11.1	4.9%	0.9	-1.0%	-2.2%	8.0
CCOc1ccc(NC(=O)/C=C\C(=O)N(c2ccc(C(C)C)cc2)C(C(=O)NCc2ccco2)c2ccc(F)cc2)cc1 (centres undefined)	/	2.6%	/	5.17µM*	13µM*	/
O=C(NC12CC3CC(CC(C3)C1)C2)N1CCN(c2nc(-c3ccccc3)cs2)CC1	-3.6	1.9%	-3.5	?	18.4µM*	?
O=C(COC(=O)c1cnccn1)c1ccc([N+](=O)[O-])cc1	-11.3	/	-5.6	23.1µM*	?	-54.1*
O=c1cc(N=Nc2ccc(Cl)cc2)[nH]c(=O)[nH]1	-10.4	5.0%	2.8	0.517µM*	0.92µM*	-98.9*
SMILES	CtBP-E1A blk	TDP1 inh	Six1-Eya2 blk	DT40 TDP1 CPT	TDP1 cell noCPT	IL-1B inflam inh
Cc1cccc(C2c3[nH]c4ccccc4c3CCN2C(=O)CN2CCOC2=O)n1 (centres undefined)	-11.4	2.5%	-18.5	-5.1%	-11.1%	15.7
Nc1ccc2oc(=O)c3ccccc3c2c1	-1.8	-4.9%	-11.6	-24.6%	-21.0%	-76.7*
C(=C1c2ccccc2-c2ccccc21)c1ccncc1	-1.7	/	-21.8	?	23.1µM*	-78.2*
CC(C)N1CCN(Cc2cccc(-c3ccco3)c2)CC1CCO (centres undefined)	-5.2	/	-2.7	8.5%	-20.0%	13.3
CN(C)N1C(=O)C2C3C=CC(O3)C2C1=O (centres undefined)	4.3	/	2.2	-4.8%	-3.9%	-1.9
Cc1c(CN(C)C)c2c(n1Cc1ccccc1)C(=O)c1ccccc1-2	?	9.8%	?	?	?	-62.7*
Nc1nnc(SCC(=O)OCC(=O)c2ccccc2)s1	6.9	-1.2%	2.5	4.1%	-1.0%	22.1
COc1ccc(C2c3c(ncn(CCCO)c3=N)Oc3ccc4ccccc4c32)cc1OC (centres undefined)	-13.9	/	-10.0	14.6µM*	18.4µM*	-100.0*
Cc1ccc(S(=O)(=O)N2CCN(c3nc(-c4ccc(CN5CCNCC5)s4)nc4ccccc34)CC2)cc1	/	/	/	?	22.4µM*	/
Cc1cc(C)nc(-n2nc(C)c3c2N(Cc2ccccc2F)C(=O)CC3c2ccc(Cl)cc2)n1 (centres undefined)	/	2.6%	/	23.1µM*	23.1µM*	/
COc1cc(C(=O)NCC(=O)Nc2c(C)cccc2C)ccc1OCc1ccccc1	0.7	0.2%	-3.1	4.2%	-12.7%	-3.6
C/C(=N/Nc1ccc([N+](=O)[O-])cc1)c1c[nH]c2ccccc12	/	/	1.4	?	?	-4.3
O=c1c2ccccc2oc2cc(-c3ccc(CN4CCOCC4)cc3)ccc12	-17.6	3.0%	-10.4	13µM*	16.4µM*	0.0
O=C(NC1CCCCC1)c1nc(C2CCNCC2)oc1-c1ccccc1	-1.2	/	-7.5	?	?	-66.2*
Cc1cccc(NC(=S)N(CCCN2CCCC2)Cc2cccn2Cc2ccc(Cl)cc2)c1	-13.6	4.6%	-18.4	?	16.4µM*	-87.3*
COc1cc(NS(=O)(=O)c2ccc(NC(=S)NC(=O)c3sc4cc(F)ccc4c3Cl)cc2)nc(OC)n1	4.2	1.1%	0.0	-3.7%	-28.5%	-50.4*
